The compounds below were run against Serine/threonine-protein kinase PAK 2 (Homo sapiens) (UniProt Q13177). Details: at 0.1 µM.
Serine/threonine-protein kinase PAK 2 (Homo sapiens), sequence (Q13177 whole entry): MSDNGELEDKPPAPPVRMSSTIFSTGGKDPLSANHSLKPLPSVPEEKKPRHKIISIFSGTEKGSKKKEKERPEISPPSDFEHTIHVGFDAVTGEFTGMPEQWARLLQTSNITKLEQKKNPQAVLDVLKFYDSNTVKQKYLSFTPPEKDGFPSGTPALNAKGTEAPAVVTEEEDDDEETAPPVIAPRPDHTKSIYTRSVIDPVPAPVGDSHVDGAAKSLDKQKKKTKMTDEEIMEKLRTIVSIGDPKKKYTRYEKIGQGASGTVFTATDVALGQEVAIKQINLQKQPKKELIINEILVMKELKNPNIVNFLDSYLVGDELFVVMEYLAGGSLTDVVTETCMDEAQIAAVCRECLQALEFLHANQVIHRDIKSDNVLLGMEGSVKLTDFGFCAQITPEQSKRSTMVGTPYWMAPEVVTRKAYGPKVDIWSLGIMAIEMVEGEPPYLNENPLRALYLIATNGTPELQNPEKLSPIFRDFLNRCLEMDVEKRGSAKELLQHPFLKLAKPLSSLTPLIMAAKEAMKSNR

Compound | inhibition [%]
Fc1ccc(-c2nn3ccccc3c2-c2ccncc2)cc1 | -0.13
c1ccc(-c2nc3n(c2-c2ccc4c(c2)OCO4)CCC3)nc1 | -0.09
N#Cc1c(NC(=O)c2ccc(F)cc2)sc2c1CCCC2 | 0.64
COc1cc(N2CCN(C(C)C)CC2)ccc1Nc1nc(Nc2ccc(F)cc2C(N)=O)c2cc[nH]c2n1 | 0.48
COc1cc2c(cc1Nc1nc(Nc3ccsc3C(N)=O)c3cc[nH]c3n1)N(C(=O)CN(C)C)CCC2(C)C | 2.44
O=S(=O)(CCNCc1ccc(-c2ccc3ncnc(Nc4ccc(OCc5cccc(F)c5)c(Cl)c4)c3c2)o1)c1ccccc1 | 2.7
CCOc1ccc2c(-c3ccnc(Nc4cccc(C(F)(F)F)c4)n3)cnn2n1 | -0.07
Cc1ccc2c(-c3ccnc(Nc4ccccc4)n3)c(-c3ccc(F)cc3)nn2n1 | 2.41
CNC(=O)c1cc(-c2ccc(F)cc2)cc(-c2ccc(S(=O)(=O)N3CCCC3)cc2)c1N | 1.46
CCn1cc(-c2ccnc3[nH]ccc23)c(-c2cccc(NC(=O)Nc3ccc(OCc4ccccc4)cc3)c2)n1 | -0.8
COc1cc(Nc2nccc(Nc3ccc4c(C)n[nH]c4c3)n2)cc(OC)c1OC | 0.97
CCn1c(-c2nonc2N)nc2c(C#CC(C)(C)O)nc(OC[C@H](N)c3ccccc3)cc21 | 1.1
c1ccc(COc2ccc(Nc3ncnc4ccc(-c5ccco5)cc34)cc2)cc1 | -0.79
Nc1ncc(-c2cccc(S(N)(=O)=O)c2)c2scc(-c3ccc(F)c(Cl)c3)c12 | 3.24
CS(=O)(=O)CCNCc1ccc(-c2ccc3ncnc(Nc4ccc(OCc5ccccc5)c(C(F)(F)F)c4)c3c2)o1 | 1.24
CCN(CC)S(=O)(=O)c1ccc(OC)c(Nc2ncc(-c3ccccc3)o2)c1 | -0.97
NS(=O)(=O)c1ccc(N/N=C2\C(=O)Nc3ccc4ncccc4c32)cc1 | 1.04
COC(=O)Nc1nc2ccc(Oc3ccc(NC(=O)Nc4cccc(Cl)c4)cc3)cc2[nH]1 | -0.81

Each compound was assayed against Serine/threonine-protein kinase PAK 2 (Homo sapiens) (UniProt Q13177). Details: at 1 µM.

Compound | inhibition [%]
CN1CCC(n2cnc(-c3ccc(F)cc3)c2-c2ccnc(N)n2)CC1 | -0.19
NC(=O)c1sc(-n2cnc3ccc(C(F)(F)F)cc32)cc1OCc1ccccc1Br | 1.46
CN(C)CCOc1ccc(-c2nc(-c3ccncc3)c(-c3ccc4c(c3)CC/C4=N\O)[nH]2)cc1 | 2.42
CCCN(CCS(C)(=O)=O)Cc1ccc(-c2ccc3ncnc(Nc4ccc(OCc5cccc(F)c5)c(Cl)c4)c3c2)o1 | 0.92
CCc1nn2ncccc2c1-c1ccnc(NC2CC2)n1 | 1.62
CCNC(=O)O[C@H]1CN[C@H](C#Cc2cc3ncnc(Nc4ccc(OCc5cccc(F)c5)c(Cl)c4)c3s2)C1 | 1.91
CNC(=O)c1cccc(C#Cc2cncnc2Nc2ccc(OCc3cccc(F)c3)c(Cl)c2)c1 | 1.72
CCN1CCC(CC(=O)Nc2n[nH]c3nnc(-c4cccc(F)c4F)cc23)CC1 | 0.33
c1cc(-c2cnn3nc(N4CCOCC4)ccc23)nc(NC2CC2)n1 | 3.04
CS(=O)(=O)CCNCc1coc(-c2ccc3ncnc(Nc4ccc(OCc5ccccc5)cc4)c3c2)c1 | 0.14
COc1ccc(-c2cc3c(N)ncnc3o2)cc1 | -0.84
N#Cc1c(NC(=O)CN2CCOCC2)sc2c1CCCC2 | 0.76
Clc1ccc(-c2nn3ncccc3c2-c2ccnc(Nc3ccccc3)n2)cc1 | -0.15
COc1cc(/C=N/Nc2ncnc3[nH]ncc23)ccc1O | 1.35
CC(C)(CO)CNC(=O)c1ccc2c(c1)/C(=N/Nc1ccc(S(N)(=O)=O)cc1)C(=O)N2 | -0.42
Cc1ccc(O)cc1Nc1ccnc2cc(-c3ccccn3)ccc12 | 2.71
Fc1ccc(-c2nn3ccccc3c2-c2ccncc2)cc1 | -0.1

Compound | inhibition [%]
c1ccc(-c2nc3n(c2-c2ccc4c(c2)OCO4)CCC3)nc1 | -0.63
N#Cc1c(NC(=O)c2ccc(F)cc2)sc2c1CCCC2 | 0.15
COc1cc(N2CCN(C(C)C)CC2)ccc1Nc1nc(Nc2ccc(F)cc2C(N)=O)c2cc[nH]c2n1 | 2.24
COc1cc2c(cc1Nc1nc(Nc3ccsc3C(N)=O)c3cc[nH]c3n1)N(C(=O)CN(C)C)CCC2(C)C | 3.48
O=S(=O)(CCNCc1ccc(-c2ccc3ncnc(Nc4ccc(OCc5cccc(F)c5)c(Cl)c4)c3c2)o1)c1ccccc1 | 3.71
CCOc1ccc2c(-c3ccnc(Nc4cccc(C(F)(F)F)c4)n3)cnn2n1 | -0.6
Cc1ccc2c(-c3ccnc(Nc4ccccc4)n3)c(-c3ccc(F)cc3)nn2n1 | 1.9
CNC(=O)c1cc(-c2ccc(F)cc2)cc(-c2ccc(S(=O)(=O)N3CCCC3)cc2)c1N | 0.63
CCn1cc(-c2ccnc3[nH]ccc23)c(-c2cccc(NC(=O)Nc3ccc(OCc4ccccc4)cc3)c2)n1 | -0.35
COc1cc(Nc2nccc(Nc3ccc4c(C)n[nH]c4c3)n2)cc(OC)c1OC | 3.21
CCn1c(-c2nonc2N)nc2c(C#CC(C)(C)O)nc(OC[C@H](N)c3ccccc3)cc21 | 10.9
c1ccc(COc2ccc(Nc3ncnc4ccc(-c5ccco5)cc34)cc2)cc1 | -0.42
Nc1ncc(-c2cccc(S(N)(=O)=O)c2)c2scc(-c3ccc(F)c(Cl)c3)c12 | 1.78
CS(=O)(=O)CCNCc1ccc(-c2ccc3ncnc(Nc4ccc(OCc5ccccc5)c(C(F)(F)F)c4)c3c2)o1 | 1.28
CCN(CC)S(=O)(=O)c1ccc(OC)c(Nc2ncc(-c3ccccc3)o2)c1 | 0.12
NS(=O)(=O)c1ccc(N/N=C2\C(=O)Nc3ccc4ncccc4c32)cc1 | 3.9
COC(=O)Nc1nc2ccc(Oc3ccc(NC(=O)Nc4cccc(Cl)c4)cc3)cc2[nH]1 | 0.02

— ChEMBL document CHEMBL1961873, “Compounds: GSK PKIS; Assays: Nanosyn kinase panel” (2012)
